Only some compounds are listed: those with a hit (about 3.4% of all), similar ones and a draw of the others.
HGIII-sPLA2 inh: Blocks human group III sPLA2 activity | inhibition, % at 12.2 µM | 0.56% of 370,000 active | Q9NZ20 | QFRET BODIPY PC-A2 liposome hydrolysis, fluorescence;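 active = inhibition above mean plus 3 SD of compounds lying within the high and low control bounds, cut at about 19% in these data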;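 also: 0% = median of test compound wells and 100% = no enzyme DMSO wells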
ADAM17 inh: inhibitors of human ADAM17; inhibition, % at 6.95 µM; 0.83% of 370,000 active; AID 720648; recombinant ADAM17, EDANS/DABCYL FRET peptide cleavage;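 active = inhibition above the mean of compounds lying between control limits plus 3 SD, set per campaign, cut at about 8.5% in these data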;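 also: 0% = DMSO-only wells as the low control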
Target sequence (P78536 215-824 limits assumed): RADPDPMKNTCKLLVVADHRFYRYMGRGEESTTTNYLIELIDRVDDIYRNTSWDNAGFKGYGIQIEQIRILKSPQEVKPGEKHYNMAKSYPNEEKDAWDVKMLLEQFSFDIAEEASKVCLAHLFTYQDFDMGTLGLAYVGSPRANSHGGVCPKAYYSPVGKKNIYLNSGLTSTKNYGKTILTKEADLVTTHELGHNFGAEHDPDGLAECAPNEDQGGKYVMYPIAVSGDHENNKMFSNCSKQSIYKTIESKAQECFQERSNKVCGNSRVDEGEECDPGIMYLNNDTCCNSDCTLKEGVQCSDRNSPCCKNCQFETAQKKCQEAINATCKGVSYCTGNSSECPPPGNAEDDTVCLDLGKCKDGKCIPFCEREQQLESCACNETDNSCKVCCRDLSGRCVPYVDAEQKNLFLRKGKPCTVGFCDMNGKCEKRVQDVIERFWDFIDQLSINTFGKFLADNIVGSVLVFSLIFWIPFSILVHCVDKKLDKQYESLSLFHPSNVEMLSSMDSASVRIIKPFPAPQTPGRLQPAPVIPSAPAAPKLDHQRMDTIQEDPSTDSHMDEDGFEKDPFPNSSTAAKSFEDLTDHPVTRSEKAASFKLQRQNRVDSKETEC
NRP1-CendR mod: modulators of CendR peptide binding to human neuropilin-1; O14786; FAM-RPARPAR peptide binding to NRP-1, fluorescence polarization; inhibition, % at 25 µM; 0.85% of 360,000 active; AID 602438;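 active = inhibition or corrected inhibition above about 18%, plus a signal ratio from 0.5 to 1.5, limit read from the data, passing the limit was not always enough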
proKLK7 act: activates the human kallikrein-7 zymogen; activation, % at 7 µM; purified proKLK7, EDANS-DABCYL substrate fluorescence; 100% is mature enzyme control, 0% vehicle; AID 652039; 0.9% of 370,000 active; P49862;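 active = activation above the mean of all tested compounds plus 3 SD, computed per campaign excluding outliers beyond control limits, cut at about 13% in these data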
ADAM10 inh: inhibitors of human ADAM10; O14672; recombinant ADAM10, EDANS/DABCYL FRET peptide cleavage, 3 h; inhibition, % at 7 µM; 0.62% of 370,000 active; AID 720582;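 active = inhibition above a per-campaign cutoff equal to the mean of compounds falling between control-based bounds plus 3 SD, cut at about 20% in these data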;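 also: 0% = DMSO wells while the 100% control is not disclosed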
KLK7 act conf: confirmation of human kallikrein-7 zymogen activators; shares compounds with proKLK7 act; purified proKLK7, EDANS-DABCYL substrate fluorescence; scaled: vehicle 0, mature enzyme 100; activation, % at 7 µM; 68% of 3,200 active; AID 686949;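 active = activation, as change over the incubation, above the mean of all tested compounds plus 3 SD, cut at about 13% in these data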
EDANS-DABCYL int: counter-screen for kallikrein-7 activators: EDANS-DABCYL optical interference. shares compounds with proKLK7 act. EDANS-DABCYL substrate fluorescence interference, no enzyme, 4 h; solvent 0%, active enzyme control 100%. activation, % at 7 µM. 80% of 3,200 active. AID 686952;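 active = activation above the all-compound mean plus 3 SD, ignoring values outside control-based bounds, cut at about 4.8% in these data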;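 also: value is the 4 h activation minus the activation read at time zero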
EDANS interf: EDANS fluorescence interference in dose response, no enzyme. 20% of 250 active. EC50, µM. AID 720493. shares compounds with proKLK7 act. EDANS-DABCYL peptide fluorescence interference;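 active = compounds that raise the fluorescence signal in this interference counterscreen, with EC50 at or below 10 µM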;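 also: intact quenched peptide substrate alone read at 355 nm excitation and 520 nm emission; signal is fluorescence gain from T0 to T4 after four hours at room temperature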
The depositor's hits bear a star; i = inactive; nt = not tested or not shown.

SMILES	HGIII-sPLA2 inh	ADAM17 inh	NRP1-CendR mod	proKLK7 act	ADAM10 inh	KLK7 act conf	EDANS-DABCYL int	others
Cc1ccc(S(=O)(=O)N2C[C@H]3[C@H]4C(=O)N(c5ccccc5)C(=O)[C@H]4CC(=O)[C@H]3[C@@H]2c2ccc(Cl)cc2)cc1	-27	2	-9	0	-1	nt	nt
CC(=O)Oc1ccc(-c2cc3c(OC(C)=O)cc(OC(C)=O)cc3oc2=O)cc1	-10	i	-40	80*	i	63*	72*
Cc1ccc(S(=O)(=O)CNC(=S)c2cccc(C)c2)cc1	10	2	1	1	10	nt	nt
COCCCNC(=O)c1nnn2c1nc(N)c1cc(Cl)ccc12	8	-82	nt	15*	-339	40*	40*
CC(C)C[C@H](NC1(C(=O)NC2CCCCC2)CCOCC1)C(=O)NCC(c1ccccc1)c1ccccc1	9	-3	nt	nt	-10	nt	nt
CCOC(=O)c1cc(=O)n2c(nc3ccccc32)[nH]1	6	i	-5	23*	i	77*	79*
Cc1nc(-c2ccc(F)cc2)c(CC(=O)N(C)CC(=O)Nc2ccccc2Cl)s1	-2	-2	12	0	-1	nt	nt
COCCCNC(=O)C[C@H]1C[C@@]2(C(=O)OC)C(=C[C@H](COCc3ccccc3)O[C@@H]2C)N(Cc2ccco2)C1=O	2	-4	nt	0	1	nt	nt
COC(=O)Cc1c(C)c2ccc(O)c(CN3CCCC(C)C3)c2oc1=O (stereo unspecified)	1	i	16	53*	i	76*	75*
C=C(C)COc1ccc(-c2ncncc2-c2ccccc2OC)c(O)c1	-15	2	-1	0	2	nt	nt
O=C(COc1ccc2cc(-c3ccccc3)c(=O)oc2c1)NCC1CCC(C(=O)O)CC1 (stereo unspecified)	5	i	-7	21*	i	60*	72*
C=CCN1C(=O)[C@@H](CC(=O)N2CCC(c3ccccc3)CC2)[C@]2(C(=O)OCC)CCCCC/C=C/12	-1	2	nt	0	2	nt	nt
COc1ccc(CC(=O)NC2CCCCN(Cc3ccc(Cl)cc3)C2=O)cc1OC (stereo unspecified)	14	-6	nt	1	-8	nt	nt
N#C/C(=C\c1ccc(-c2nc3ccccc3s2)o1)C(N)=O	-3	-28	-36	17*	-63	7	5.9*
O=C(CCc1c[nH]c2ccccc12)OCC(=O)c1ccccc1	-82	0	14	0	2	nt	nt
COc1ccc(-c2cc3ccc(OCC(C)=O)cc3oc2=O)cc1	-5	-435	-6	27*	i	-7	-4
COc1ccccc1-n1c(N)c(C(=O)NCC2CCCO2)c2nc3ccccc3nc21 (stereo unspecified)	-13	i	4	14*	i	-168	-174
CN(c1cccnc1)c1ccc(NC(=O)Cc2c[nH]c3ccccc23)cc1-c1cccnc1F	-13	0	nt	0	-5	nt	nt
COC(=O)[C@H](C(C)C)N(CCc1cn(Cc2ccc(C)cc2)nn1)S(=O)(=O)c1ccc(F)cc1Br	-16	6	nt	0	14	nt	nt
C[C@@H]1COc2cccc(NCCCN3CCOCC3)c2S(=O)(=O)N1	-1	-3	nt	0	-7	nt	nt
COc1ccc(OC)c(C(c2c(C)[nH][nH]c2=O)c2c(C)[nH][nH]c2=O)c1	-40	-9	6	13*	-21	20*	20*
CCOC(=O)[C@@H]1CSCCS(=O)(=O)N1Cc1ccc(C(F)(F)F)cc1	-5	1	nt	0	10	nt	nt
CSc1ccc(/C=C/C(=O)OCC(=O)NC2CCS(=O)(=O)C2)cc1 (stereo unspecified)	12	-310	9	23*	i	20*	16*	EDANS interf=>69
CCOc1ccc2nc(N3CCOCC3)nc(C)c2c1	0	-276	12	21*	i	-21	-32
O=c1c2ccccc2c(C=NC2CCS(=O)(=O)C2)c(O)n1-c1ccccc1 (stereo unspecified)	-3	-8	-1	14*	-34	15*	16*
SMILES	HGIII-sPLA2 inh	ADAM17 inh	NRP1-CendR mod	proKLK7 act	ADAM10 inh	KLK7 act conf	EDANS-DABCYL int	others
CN(C)CCCN(C(=O)/C=C/c1cccs1)c1nc2ccc(F)cc2s1	-8	-5	-5	35*	-5	154*	232*
CSCCC(NS(=O)(=O)c1cccc(C(F)(F)F)c1)C(=O)N1CCN(C(=O)c2ccco2)CC1 (stereo unspecified)	0	-1	-1	0	-11	nt	nt
CCn1c(SCC(=O)N/N=C/c2cccc(Oc3ccccc3)c2)nnc1-c1ccccc1	-16	-2	nt	1	5	nt	nt
CCOC(=O)c1cc(-c2ccccc2)nn1CC1CC(c2ccc(OC)cc2)=NO1 (stereo unspecified)	-7	2	-4	-1	10	nt	nt
COc1ccc(C=NNC(=O)c2ccncc2)cc1	14	7	nt	-1	-3	nt	nt
N#CCC[C@@H]1CC[C@]2(CCCN(Cc3ccc(Cl)cc3)C2)O1	3	-5	nt	0	-8	nt	nt
O=C(O)c1cc2cccc(S(=O)(=O)N3CCCCC3)c2cc1O	-13	-41	3	21*	-108	85*	88*
Cc1ccc(CN2CCCCC(NC(=O)c3c(F)cccc3F)C2=O)cc1 (stereo unspecified)	0	-1	nt	1	0	nt	nt
CSc1ccc(/C=C/C(=O)OCC(=O)NCC2CCCO2)cc1 (stereo unspecified)	4	-313	6	18*	i	14*	16*
COC(=O)COc1ccc2cc(-c3ccccc3)c(=O)oc2c1	1	i	11	102*	i	68*	66*
Cc1ccc(C(=O)NC2CCCCN(Cc3ccccc3C)C2=O)cc1 (stereo unspecified)	-3	1	nt	0	-3	nt	nt
NC(=O)COc1ccc2cc(-c3ccc(F)cc3)c(=O)oc2c1	10	i	-24	33*	i	-14	-63
COc1ccc(-c2cn3cc(C(=O)NN)ccc3n2)cc1	-3	-168	-13	40*	-490	8	10.0*
Cc1ccc(NC(=S)NCCC(c2ccccc2)c2ccccc2)c(C)c1	-10	5	2	0	14	nt	nt
NC(=O)COc1ccc2cc(-c3ccccc3)c(=O)oc2c1	5	i	18	59*	i	63*	64*
Cc1cccc(CNC(=O)Cn2ccc3cc(S(=O)(=O)N4CCCCCC4)ccc32)c1	-23	4	8	1	14	nt	nt
Cc1[nH]nc2c1C(c1ccc(F)cc1)C1=C(CC(C)(C)CC1=O)N2 (stereo unspecified)	1	-157	9	14*	i	9	12*

High-throughput results deposited in PubChem BioAssay by several laboratories.
